Test results published in PubChem BioAssay (EPA / NIEHS).
Active and inactive are the calls of the source. Rule for the calls: active = hit-call score of the fitted dose curve at least 0.9, where 1 is the maximum; inactive = score below 0.9.

Test: APR_HepG2_P-H2AX_24hr: Apredica 24-hour HepG2 Assay for H2AX Phosphorylation (AID 2282920)
Settings: high-content imaging, actives raise or lower the signal
Procedure: APR_HepG2_24hr is a cell-based, multiplexed-readout assay that uses HepG2, a human liver cell line, with measurements taken at 24 hours after chemical dosing in a 384-well plate.APR_HepG2_P-H2AX_24hr is one of 10 assay component(s) measured or calculated from the APR_HepG2_24hr assay. It is designed to make measurements of dna content, a form of viability reporter, as detected with fluorescence intensity signals by HCS Fluorescent Imaging technology.Data from the assay component APR_HepG2_P-H2AX_24hr was analyzed into 1 assay endpoint. This assay endpoint, APR_HepG2_P-H2AX_24hr, was analyzed with bidirectional fitting relative to DMSO as the negative control and baseline of activity. Using a type of viability reporter, measures of protein for gain or loss-of-signal activity can be used to understand the signaling at the pathway-level as they relate to the gene . Furthermore, this assay endpoint can be referred to as a primary readout, because this assay has produced multiple assay endpoints where this one serves a signaling function. To generalize the intended target to other relatable targets, this assay endpoint is annotated to the dna binding intended target family, where the subfamily is cellular response to DNA damage stimulus.
Cells were treated with dimethyl sulfoxide (DMSO) as a solvent control at a final concentration of 0.5% v/v or with compounds in DMSO with a resulting final DMSO concentration of 0.5% v/v. Compound treatment was done at concentrations of 0.39, 0.78, 1.56, 3.12, 6.24, 12.5, 25, 50, 100, and 200 uM in duplicate on each plate. Cells were treated with compounds for 1, 24, or 72 hr. Carbonyl […] m-chloro-phenylhydrazone (CCCP) and taxol were used as positive controls for mitochondrial function and cytoskeletal stability, respectively; DMSO served as the negative control for this experiment. Cells were fixed by the direct addition of 50 uL formaldehyde in Hank's Balanced Salt Solution (HBSS) to a final concentration of 3.7%. After incubation in the fixation medium for 30 min at room temperature (293-298 K), cells were rinsed twice with HBSS and treated with cell permeabilization buffer (16 uL of 0.5% Triton X-100) for 10 min at room temperature (293-298 K) before labeling. For mitochondrial membrane potential and mitochondrial measurements, pre-fixed cells were incubated with 50 uL of MitoTracker Red CMXRos (Invitrogen) at a concentration of 250 nM for 30 min before fixation. In the remaining cases, post-fixed cells were labeled by incubation with a multiplexed mixture of primary antibodies in HBSS for 60 min at room temperature (293-298 K) to detect immunoreactivity of c-Jun (1:500), phospho-histone H3 (1:100), phospho-histone H2A.x (1:200), p53 (1:400), alpha-tubulin (1:200) and Hoechst 33342 (2 ug/mL). Cells were labeled for multiplexed imaging on two separate plates: a) Hoechst 33342, MitoTracker Red, phospho-histone H3, and alpha-tubulin, and b) Hoechst 33342, phospho-histone H2A.x, and c-Jun. A final rinse with HBSS (50 uL) was performed before analysis. The primary and secondary antibodies for the proteins were phospho-histone H3 (rabbit anti-phospho-histone H3 and FITC-donkey anti-rabbit IgG), phospho-histone H2A.x (mouse anti-phospho-histone H2A.x and FITC-donkey anti-mouse IgG), c-Jun (rabbit anti-phospho-c-Jun and Cy3-donkey anti-rabbit IgG), p53 (sheep anti-p53 and Cy5-donkey anti-sheep IgG), alpha-tubulin (mouse anti-alpha-tubulin and Cy5-donkey anti-mouse IgG). These antibodies are available as the CellCiphr HepG2 assay kit (Millipore).Digital images of each well were captured using a Cellomics ArrayScan VTI (Thermo Scientific Cellomics) (0.8 NA objective, 0.63x optical coupler, and XF-93 filter set) at 20x magnification. The images were acquired using the autofocus feature of the ArrayScan instrument, which entails the following steps. First, the camera focuses on channel 1 (Hoechst 33342), where nuclei are identified. Second, a Z offset of 1 um is used for capturing mitochondria (MitoTracker Red). […]
For `Cc1cn([C@H]2C=C[C@@H](CO)O2)c(=O)[nH]c1=O`, the outcome was “inactive”.
In the case of `CC(=O)OC1CC(C)OC(C)O1` (stereo not given), the outcome is reported as “inactive”.
In the case of `O=C1c2c(O)cccc2Cc2cccc(O)c21`, the outcome is reported as “inactive”.
In the case of `CC1=C(C)S(=O)(=O)CCS1(=O)=O`, the outcome is reported as “inactive”.
With `CCCCC(CC)COC(=O)CCCCCCCC(=O)OCC(CC)CCCC` (stereo not given) the outcome was “inactive”.
For `O=C(Oc1ccccc1)c1cccc(C(=O)Oc2ccccc2)c1`, the outcome was “inactive”.
In the case of `O=C(NS(=O)(=O)/C=C/c1cccs1)c1ccc(F)cc1Br`, the outcome is reported as “inactive”.
For `COC(=O)[C@H]1[C@H]2C[C@@H]3c4[nH]c5cc(OC)ccc5c4CCN3C[C@H]2C[C@@H](OC(=O)c2cc(OC)c(OC)c(OC)c2)[C@@H]1OC`, the AC50 was 30.1 µM (active).
With `CC(=O)[C@@]1(O)CC[C@H]2[C@@H]3CCC4=CC(=O)CC[C@]4(C)[C@H]3CC[C@@]21C` the outcome was “inactive”.
With `CC(COCC(C)OC(=O)c1ccccc1)OC(=O)c1ccccc1` (stereo not given) the outcome was “inactive”.
In the case of `S=c1[nH]c2ccccc2s1`, the outcome is reported as “inactive”.
For `O=Cc1ccccc1C=O`, the outcome was “inactive”.
With `CCCC[C@H]1CN(CC2CCOCC2)C(=O)OC12CCN(C1(C)CCN(C(=O)c3c(C)ncnc3C)CC1)CC2` the outcome was “inactive”.
With `O=C(O)CC(O)(CC(=O)O)C(=O)O` the outcome was “inactive”.
For `CCCCC(CC)CO` (stereo not given), the outcome was “inactive”.
With `CC(=O)S[C@H](C(=O)N[C@H]1Cc2ccccc2[C@H]2CCC[C@@H](C(=O)O)N2C1=O)C(C)C` the outcome was “inactive”.
In the case of `O=C1NC(=O)C(c2ccccc2)(c2ccccc2)N1`, the outcome is reported as “inactive”.
For `CC(=O)CC(c1ccccc1)c1c(O)c2ccccc2oc1=O` (stereo not given), the outcome was “inactive”.
In the case of `CCCCCCCCCC[N+](C)(C)[O-]`, the outcome is reported as “inactive”.
For `Nc1nc(=S)c2[nH]cnc2[nH]1`, the outcome was “inactive”.
For `CSc1ccc(Oc2ccc(S(N)(=O)=O)cc2CN(C)C)cc1C`, the AC50 was 92.5 µM (active).
In the case of `O=C(O)c1cccnc1`, the outcome is reported as “inactive”.
For `CC(C)(O)c1ccc(CNC(=O)c2cccnc2Oc2ccc(F)cc2)cc1`, the outcome was “inactive”.
In the case of `O=C1O[C@H]([C@H](O)CO)C(O)=C1O`, the outcome is reported as “inactive”.
For `CC(C)c1cccc(C(C)C)c1`, the outcome was “inactive”.
With `COC(=O)CCCC(=O)OC` the outcome was “inactive”.
For `OCC(O)CO`, the outcome was “inactive”.
With `CN(C)C(=O)NC1(c2ccccc2)CCN(CCC[C@]2(c3ccc(Cl)c(Cl)c3)CCCN(C(=O)c3ccccc3)C2)CC1` the AC50 was 22.5 µM (active).
In the case of `C#CC(O)C(CC)CCCC` (stereo not given), the outcome is reported as “inactive”.
For `NC1CCCCC1`, the outcome was “inactive”.
With `COC(=O)CCC(=O)OC` the outcome was “inactive”.
In the case of `COc1ccc(OC(F)(F)F)cc1CN[C@H]1CCCN[C@H]1c1ccccc1`, the AC50 is reported as 32.6 µM (active).
For `CCN(CC)CCOc1ccc(C(=C(Cl)c2ccccc2)c2ccccc2)cc1`, the AC50 was 10.5 µM (active).
With `C=CCCCCCCCCCCCC` the AC50 was 99 µM (active).
In the case of `CC(C)c1cccc(C(C)C)c1NC(=O)NS(=O)(=O)c1cc(C(C)(C)O)co1`, the outcome is reported as “inactive”.
For `CCc1nc(N)nc(N)c1-c1ccc(Cl)cc1`, the outcome was “inactive”.
With `OCC(CO)n1cnc(-c2ccc(F)cc2)c1-c1ccnc(Oc2ccccc2)n1` the outcome was “inactive”.
In the case of `CC1(C)C(=O)NC(=O)N1CO`, the outcome is reported as “inactive”.
With `CC(=O)O` the AC50 was 66.4 µM (active).
With `CCC(C)N(C)C(=O)c1cc2ccccc2c(-c2ccccc2Cl)n1` (stereo not given) the AC50 was 69.8 µM (active).
